Our source for the AC50 and outcome values is PubChem BioAssay (EPA / NIEHS).

Assay [1] has as its system zebrafish Estrogen Receptor (ER2b), gene 317733. In words: ATG_zfER2b_XSP2: Attagene TRANS-FACTORIAL Multi-Species (XSP2) HepG2 Assay for zebrafish Estrogen Receptor (ER2b) (AID 2283823).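 Further: fitted upward as reporter gain over DMSO so potency reflects activation.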 In short, it runs like this:
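HepG2 human liver cells transiently transfected with multiplexed GAL4-UAS reporter units expressing chimeric NR-Gal4 proteins; compounds dosed for 24 h. Reporter mRNA quantified by RT-PCR, 6-FAM labelling and capillary electrophoresis; gain-of-signal fitted against DMSO baseline.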

A short description of assay [2]: ATG_M_32_XSP2: Attagene TRANS-FACTORIAL Multi-Species (XSP2) HepG2 Assay for M19 Transcription Factor (Internal Marker) (AID 2283826). In short, it runs like this: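 Read-out: reporter mRNA quantified by RT-PCR, FAM labeling, HpaI digestion and capillary electrophoresis, 24 h after dosing transfected HepG2 cells. Medium carried 3 nM 6-alpha-fluorotestosterone plus 1.5 nM norgestrel; gain of signal fitted against DMSO.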

Assay [3] addresses Estrogen receptor (Homo sapiens) (UniProt P03372). Put plainly: ATG_hERa_XSP2: Attagene TRANS-FACTORIAL Multi-Species (XSP2) HepG2 Assay for human Estrogen Receptor (ERa) (AID 2283827). In short, it runs like this: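 HepG2 cells transiently transfected with multiplexed GAL4-UAS reporters driven by chimeric receptor-Gal4 proteins, dosed 24 h with 3 nM 6-alpha-fluorotestosterone and 1.5 nM norgestrel present. Reporter mRNA by RT-PCR and capillary electrophoresis; gain-of-signal fit versus DMSO.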

Assay [4] deals with frog Estrogen Receptor (ER2), gene 100174814. Put plainly: ATG_frER2_XSP2: Attagene TRANS-FACTORIAL Multi-Species (XSP2) HepG2 Assay for frog Estrogen Receptor (ER2) (AID 2283828). In short, it runs like this: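 Human liver HepG2, transient MRTU transfection (TRANS format, exogenous NR–Gal4). 24 h cpd exposure. Total RNA → RT → PCR → FAM label → HpaI cut → CE. Positive direction vs DMSO.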

The target of assay [5] is Peroxisome proliferator-activated receptor gamma (Homo sapiens) (UniProt P37231). Put plainly: ATG_hPPARg_XSP2: Attagene TRANS-FACTORIAL Multi-Species (XSP2) HepG2 Assay for human Peroxisome Proliferator-activated Receptor gamma (PPARg) (AID 2283829).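 Further: actives raise reporter mRNA above DMSO so AC50 reflects PPARg activation.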 In short, it runs like this:
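Reporter transcripts were measured by RT-PCR, fluorescent labeling, HpaI digestion and capillary electrophoresis, relative to DMSO, 24 h post-dosing. Transiently transfected HepG2 expressed NR-Gal4 chimeras regulating GAL4-UAS reporters; medium contained 3 nM 6-alpha-fluorotestosterone plus 1.5 nM norgestrel.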

Assay [6] addresses mouse Peroxisome Proliferator-activated Receptor gamma (PPARg), Pparg (gene 19016) (UniProt P37238). In words: ATG_mPPARg_XSP2: Attagene TRANS-FACTORIAL Multi-Species (XSP2) HepG2 Assay for mouse Peroxisome Proliferator-activated Receptor gamma (PPARg) (AID 2283830).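 Further: hits are gains in reporter mRNA above DMSO so AC50 marks activation.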 In short, it runs like this: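 HepG2 cells transiently transfected with GAL4-UAS reporter units for chimeric NR-Gal4 proteins including mouse PPARg, exposed 24 h; medium contained 3 nM 6-alpha-fluorotestosterone and 1.5 nM norgestrel. Reporter mRNA quantified by RT-PCR, HpaI digestion and capillary electrophoresis, vs DMSO.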

For assay [7], the target named is Nuclear receptor subfamily 1 group I member 2 (Mus musculus) (UniProt O54915). In words: ATG_mPXR_XSP2: Attagene TRANS-FACTORIAL Multi-Species (XSP1) HepG2 Assay for mouse Pregnane X Receptor (PXR) (AID 2283831). In short, it runs like this: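 Reporter transcripts measured after 24 h dosing by RT-PCR with 6-FAM labelling, HpaI digestion and capillary electrophoresis. Transiently transfected HepG2 with NR-Gal4 chimeras; increase over DMSO baseline scored.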

Assay [8] addresses zebrafish Thyroid Hormone Receptor alpha (TRa), thraa (gene 30670) (UniProt Q98867). Put plainly: ATG_zfTRa_XSP2: Attagene TRANS-FACTORIAL Multi-Species (XSP1) HepG2 Assay for zebrafish Thyroid Hormone Receptor alpha (TRa) (AID 2283832).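 Further: actives raise zebrafish TRa-Gal4 reporter transcript above DMSO baseline.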 In short, it runs like this: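 HepG2 transiently transfected with GAL4-UAS reporter units and chimeric zebrafish TRa-Gal4; reporter mRNA quantified after 24 h dosing by RT-PCR, HpaI digestion and capillary electrophoresis fluorescence. Gain of signal vs DMSO; XSP2 medium contains 3 nM 6-alpha-fluorotestosterone, 1.5 nM norgestrel.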

A short description of assay [9]: ATG_M_19_XSP2: Attagene TRANS-FACTORIAL Multi-Species (XSP2) HepG2 Assay for M32 Transcription Factor (Internal Marker) (AID 2283822). In short, it runs like this: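 Internal background marker in a multi-species nuclear receptor TRANS panel: transfected HepG2 cells exposed 24 h, with 3 nM 6-alpha-fluorotestosterone and 1.5 nM norgestrel present. Readout is RT-PCR of reporter transcripts resolved by capillary electrophoresis, gain-of-signal versus DMSO.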

Assay [10] relates to frog Androgen Receptor (AR), gene 399456. Put plainly: ATG_frAR_XSP2: Attagene TRANS-FACTORIAL Multi-Species (XSP2) HepG2 Assay for frog Androgen Receptor (AR) (AID 2283824).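 Further: reporter mRNA from GAL4-UAS units driven by Xenopus AR-Gal4 chimera; actives raise reporter signal above DMSO so AC50 reflects agonist-like induction.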 On the procedure: ATG_XSP2_multi-species_TRANS is a cell-based, multiplexed assay created by modifying the existing Attagene TRANS-FACTORIAL system to include a panel of nuclear receptors from some or all the following species: human (Homo sapiens), mouse (Mus musculus), frog (Xenopus laevis), zebrafish (Danio rerio), chicken (Gallus gallus), and turtle (Chrysemys picta). The ECOTOX-FACTORIAL format uses HepG2, a human liver cell line, with measurements taken at 24 hours after chemical dosing in a 24-well plate. Xsp2 included 3 nM 6-alpha-fluorotestosterone and 1.5 nM norgestrel to stimulate the androgen receptor.ATG_frAR_XSP2 is one of 29 assay components measured or calculated from the ATG_XSP2_multi-species_TRANS assay. It is designed to make measurements of mRNA induction, a form of inducible reporter, as detected with fluorescence intensity signals by Reverse transcription polymerase chain reaction (RT-PCR) and Capillary electrophoresis technology.The assay endpoint ATG_frAR_XSP2 was analyzed in the positive analysis fitting direction relative to DMSO as the negative control and baseline of activity. […] Furthermore, this assay endpoint can be referred to as a primary readout, because this assay has produced multiple assay endpoints where this one serves a reporter gene function. […]

Molecules are shown by their SMILES. Values joined by “and” are separate entries in the source; they are usually repeats but may differ in a detail not shown here. Equal entries are not always repeated. Inconclusive results are not listed. The source holds several records for some structures; these can differ, active in one and inactive in another. Active and inactive are the calls of the source. How the source made its calls: active means hit-call score of the fitted dose curve at least 0.9, where 1 is the maximum; inconclusive means response in the unintended direction; inactive means score below 0.9.

zebrafish Thyroid Hormone Receptor alpha (TRa), thraa (gene 30670), sequence (Q98867 whole entry, looked up, the tested form may be a part): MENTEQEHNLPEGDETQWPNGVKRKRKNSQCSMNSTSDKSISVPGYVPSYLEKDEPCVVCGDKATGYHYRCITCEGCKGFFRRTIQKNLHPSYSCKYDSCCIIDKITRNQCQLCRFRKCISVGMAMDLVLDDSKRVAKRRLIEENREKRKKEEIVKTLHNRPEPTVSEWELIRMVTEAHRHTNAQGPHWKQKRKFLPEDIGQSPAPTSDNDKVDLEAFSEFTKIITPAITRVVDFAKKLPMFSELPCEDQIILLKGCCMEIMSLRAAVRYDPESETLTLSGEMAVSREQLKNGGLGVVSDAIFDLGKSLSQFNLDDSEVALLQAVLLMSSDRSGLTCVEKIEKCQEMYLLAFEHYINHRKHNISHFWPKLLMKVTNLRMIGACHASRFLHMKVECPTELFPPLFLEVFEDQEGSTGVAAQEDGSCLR
mouse Peroxisome Proliferator-activated Receptor gamma (PPARg), Pparg (gene 19016), sequence (P37238 whole entry, looked up, the tested form may be a part): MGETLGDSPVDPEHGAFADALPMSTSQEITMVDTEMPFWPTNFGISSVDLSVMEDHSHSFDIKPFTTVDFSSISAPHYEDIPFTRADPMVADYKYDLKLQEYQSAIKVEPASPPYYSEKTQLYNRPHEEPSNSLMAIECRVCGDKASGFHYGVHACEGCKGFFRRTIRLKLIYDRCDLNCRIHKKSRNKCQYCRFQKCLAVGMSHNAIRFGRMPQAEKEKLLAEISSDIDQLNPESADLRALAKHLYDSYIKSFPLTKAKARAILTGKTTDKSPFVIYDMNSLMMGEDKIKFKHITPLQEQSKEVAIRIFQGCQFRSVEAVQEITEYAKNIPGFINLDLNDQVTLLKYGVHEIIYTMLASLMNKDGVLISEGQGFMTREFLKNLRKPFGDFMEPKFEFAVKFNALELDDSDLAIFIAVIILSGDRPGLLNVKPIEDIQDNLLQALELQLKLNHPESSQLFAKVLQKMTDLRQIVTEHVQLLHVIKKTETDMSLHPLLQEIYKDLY
Peroxisome proliferator-activated receptor gamma (Homo sapiens), sequence (P37231 whole entry, looked up, the tested form may be a part): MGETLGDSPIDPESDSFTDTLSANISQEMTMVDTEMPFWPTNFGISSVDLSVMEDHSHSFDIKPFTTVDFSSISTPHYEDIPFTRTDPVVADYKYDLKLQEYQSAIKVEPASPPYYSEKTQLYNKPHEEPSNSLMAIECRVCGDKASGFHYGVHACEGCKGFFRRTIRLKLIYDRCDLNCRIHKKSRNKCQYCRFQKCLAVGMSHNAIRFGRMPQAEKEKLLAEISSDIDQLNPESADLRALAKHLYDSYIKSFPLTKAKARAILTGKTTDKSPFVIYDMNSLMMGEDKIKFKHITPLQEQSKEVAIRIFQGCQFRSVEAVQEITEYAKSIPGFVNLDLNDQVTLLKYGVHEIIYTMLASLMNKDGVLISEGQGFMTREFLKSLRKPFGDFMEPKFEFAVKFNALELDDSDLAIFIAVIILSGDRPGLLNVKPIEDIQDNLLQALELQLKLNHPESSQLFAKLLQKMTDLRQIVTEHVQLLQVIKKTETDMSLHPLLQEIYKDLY
Estrogen receptor (Homo sapiens), sequence (P03372 whole entry, looked up, the tested form may be a part): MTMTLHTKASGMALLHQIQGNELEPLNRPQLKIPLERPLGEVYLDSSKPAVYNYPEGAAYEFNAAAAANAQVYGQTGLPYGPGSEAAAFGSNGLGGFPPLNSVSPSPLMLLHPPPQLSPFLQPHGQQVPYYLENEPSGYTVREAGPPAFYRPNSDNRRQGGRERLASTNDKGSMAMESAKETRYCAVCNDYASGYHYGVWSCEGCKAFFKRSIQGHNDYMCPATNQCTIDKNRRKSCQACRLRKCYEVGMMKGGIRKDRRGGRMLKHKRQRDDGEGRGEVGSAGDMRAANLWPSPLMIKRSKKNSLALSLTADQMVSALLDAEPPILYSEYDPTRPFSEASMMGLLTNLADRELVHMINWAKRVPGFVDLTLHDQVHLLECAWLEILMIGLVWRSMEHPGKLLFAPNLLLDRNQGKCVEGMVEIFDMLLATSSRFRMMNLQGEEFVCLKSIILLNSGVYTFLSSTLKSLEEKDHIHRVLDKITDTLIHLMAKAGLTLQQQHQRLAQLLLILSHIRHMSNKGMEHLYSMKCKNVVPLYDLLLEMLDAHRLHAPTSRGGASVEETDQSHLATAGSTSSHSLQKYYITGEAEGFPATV
Nuclear receptor subfamily 1 group I member 2 (Mus musculus), sequence (O54915 whole entry, looked up, the tested form may be a part): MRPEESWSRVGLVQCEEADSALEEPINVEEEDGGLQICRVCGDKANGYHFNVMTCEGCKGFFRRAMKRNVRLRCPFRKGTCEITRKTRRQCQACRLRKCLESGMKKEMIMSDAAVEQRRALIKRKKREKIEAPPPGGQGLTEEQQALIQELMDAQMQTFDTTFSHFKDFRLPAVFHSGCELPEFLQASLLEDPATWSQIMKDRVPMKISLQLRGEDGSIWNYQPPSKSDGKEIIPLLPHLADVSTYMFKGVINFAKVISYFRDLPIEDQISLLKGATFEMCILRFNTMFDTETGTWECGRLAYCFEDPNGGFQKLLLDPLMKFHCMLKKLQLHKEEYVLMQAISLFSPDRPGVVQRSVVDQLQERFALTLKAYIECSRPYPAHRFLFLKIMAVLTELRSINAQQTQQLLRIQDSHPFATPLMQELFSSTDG

Consider `CC(C)(C)C(O)/C(=C\c1ccc(Cl)cc1Cl)n1cncn1` (stereo not given), for which the AC50 was 44 µM (active) and 14.4 µM (active) in assay [1]; 13.2 µM (active) and 17 µM (active) in assay [3]; 23.1 µM (active) and 8.13 µM (active) in assay [4]; 46.7 µM (active) and 47.6 µM (active) in assay [5]; 33.4 µM (active) and 20.8 µM (active) in assay [6]; 1.24 µM (active) and 1.41 µM (active) in [7]. The result in [2] and in assay [8] was inactive.

Turning to `COP(=S)(OC)Oc1ccc([N+](=O)[O-])cc1`, the call in [9], in [1], in assay [5], in assay [6], in [7] and in assay [8] was inactive. Besides, the AC50 is 39.3 µM (active) in [1]; 31.1 µM (active) and 40.7 µM (active) in [3]; 100 µM (active) and 36.9 µM (active) in assay [4]; 27.7 µM (active) in assay [5]; 27 µM (active) in [6]; 41.4 µM (active) in assay [7].

For the compound `CCCN(CCOc1c(Cl)cc(Cl)cc1Cl)C(=O)n1ccnc1`, the compound was classed as inactive in [1], in assay [2], in assay [4] and in [8]. The results for the AC50 in assay [5], in [6] and in [7] were 16.6 µM (active), 20.4 µM (active) and 0.108 µM (active), respectively.

Take `CC1(C)C(C=C(Cl)Cl)C1C(=O)OC(C#N)c1ccc(F)c(Oc2ccccc2)c1` (stereo not given): the compound was called inactive in [9], in assay [2], in assay [3] and in [8]. Moreover, the AC50 is 20.5 µM (active) in assay [5], 10.9 µM (active) in assay [6] and 1.97 µM (active) in assay [7].

`Oc1ccc(Cl)cc1Cc1ccccc1`: the figures for the AC50 in [1] and in [5] were 14.6 µM (active) and 10 µM (active), respectively. The call in [4], in assay [6] and in assay [7] was inactive.

As for `O=S1OCC2C(CO1)C1(Cl)C(Cl)=C(Cl)C2(Cl)C1(Cl)Cl` (stereo not given), the figures for the concentration at half-maximal activity (AC50) in assay [1] and in assay [3] were 10 µM (active) and 1.04 µM (active), respectively. The compound was classed as inactive in [4], in assay [5], in assay [7] and in assay [8].

`COP(=S)(OC)Oc1ccc(SC)c(C)c1`: the AC50 in [1] is 59 µM (active); in [3] it was 8.43 µM (active); in [4], 26.8 µM (active); in assay [5], 34.2 µM (active); in [6] it was 35.8 µM (active); in [7], 1.94 µM (active). The outcome in assay [8] was inactive.

`CCOCN(C(=O)CCl)c1c(C)cccc1CC`: the compound was classed as inactive in [9], in [2] and in assay [4]. The AC50 in assay [1] was 100 µM (active); in [5], 1.01 µM (active); in assay [6] it was 2.14 µM (active); in assay [7] it was 5.1 µM (active).

With `O=C(O)C(F)(F)C(F)(F)C(F)(F)C(F)(F)C(F)(F)C(F)(F)C(F)(F)F`, the outcome in [9], in [10] and in assay [2] was inactive. The AC50 was 124 µM (active) in [1] and 64.1 µM (active) in assay [4].

Turning to `Oc1cc(Cl)ccc1Oc1ccc(Cl)cc1Cl`, the AC50 is 16.1 µM (active) in assay [1], 11.1 µM (active) in [5], 15 µM (active) in [6] and 11.1 µM (active) in assay [7]. Besides, the compound was classed as inactive in [2], in assay [4] and in assay [8].

For `O=S(=O)(O)C(F)(F)C(F)(F)C(F)(F)C(F)(F)C(F)(F)C(F)(F)C(F)(F)C(F)(F)F`, the AC50 was 146 µM (active) in [1], 119 µM (active) in assay [5] and 145 µM (active) in assay [6]. Besides, the compound was called inactive in assay [2] and in assay [7].

`CCCN(CCC)c1c([N+](=O)[O-])cc(C(F)(F)F)cc1[N+](=O)[O-]`: the call in assay [9], in assay [2], in [5], in [6] and in assay [8] was inactive. Also, the AC50 in assay [1] was 69.9 µM (active); in assay [3], 18.8 µM (active); in assay [4] it was 100 µM (active); in assay [7], 1.88 µM (active).

What is called AC50 is the midpoint of the concentration-response curve, whichever way the signal moves.
